Laboratory results as given in the supplement of paper PMC13380429.

System: Vero E6 infected with SARS-CoV-2
Assay: inhibition of SARS-CoV-2 cytopathic effect; higher = more antiviral protection, active = above 15
Conditions: 48 h

Measured: inhibition of SARS-CoV-2 cytopathic effect

O=C(Oc1cccc2cccnc12)c1ccccc1 [benzoxiquine]
inactive: 1 nM 1.28% | 8.33 nM 1.56% | 100 nM -0.45% | 833.33 nM -1.05% | 10000 nM -3.29%

CN(C)C(=O)COC(=O)Cc1ccc(OC(=O)c2ccc(NC(=N)N)cc2)cc1 [camostat-mesilate]
inactive: 1 nM 3.69% | 8.33 nM -0.38% | 100 nM 1.74% | 833.33 nM 1.93% | 10000 nM -2.24%

Oc1c(Cl)cc(Cl)c(Cl)c1Cc1c(O)c(Cl)cc(Cl)c1Cl [hexachlorophene]
inactive: 1 nM 0.56% | 8.33 nM 1.77% | 100 nM 0.2% | 833.33 nM 2.38% | 10000 nM 8.62%

O=C(Nc1cc(-c2ccccc2)nn1-c1ccccc1F)c1ccc([N+](=O)[O-])cc1
inactive: 1 nM -0.89% | 8.33 nM 1.45% | 100 nM 1.23% | 833.33 nM -3.16% | 10000 nM 2.79%

CCOC(=O)OC(C)OC1=C(C(=O)Nc2ccccn2)N(C)S(=O)(=O)c2ccccc21 (stereo not given) [ampiroxicam]
inactive: 1 nM 1.01% | 8.33 nM -0.58% | 100 nM 1.16% | 833.33 nM 2.1% | 10000 nM 2.74%

CC[C@@H](Nc1c(Nc2cccc(C(=O)N(C)C)c2O)c(=O)c1=O)c1ccc(C)o1 [navarixin]
inactive: 1 nM -0.8% | 8.33 nM 1.26% | 100 nM 0.77% | 833.33 nM 1.8% | 10000 nM -2.11%

CCOC(=O)CCNc1cc(N2CCc3ccccc3CC2)nc(-c2ccccn2)n1
inactive: 1 nM -5.53% | 8.33 nM 0.27% | 100 nM 1.52% | 833.33 nM 1.83% | 10000 nM -0.53%
